Measured values: PubChem BioAssay (Tox21)
Records with an inconclusive call do not appear. Calls of active or inactive are those of the source. Unless noted, the call rests on the fitted dose curve; in most records, active means well fitted curve in the direction sought with a large enough effect in the repeat runs; inconclusive means weak or mixed curves; inactive means no such curve, though single readings can be large; an effect the other way counts as inactive or inconclusive.

Experiments:
[1] = qHTS assay to identify small molecule antagonists of the estrogen related receptor (ERR) signaling pathway - cell viability counter screen (AID 1224818); further: series mostly up to about 46 µM
Method in brief: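 Fluorescence from CellTiter-Fluor, read 30 min after reagent addition at 37 C, measured viability of ERR cells exposed to compounds for 17.5 h. Cells had settled 6 h before dosing.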

[2] = qHTS assay to identify small molecule antagonists of the estrogen related receptor signaling pathway with the pleiotropic PPARgamma coactivator (PGC) cell viability counter screen (AID 1224822; further: series mostly up to about 46 µM)
Method in brief: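 Fluorescence read-out of CellTiter-Fluor after 30 min at 37 C; PGC/ERR cells, 2,000 per well, had been exposed to DMSO-dissolved compounds for 17.5 h following a 6 h pre-incubation.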

[3] = qHTS assay to identify small molecule agonists of the estrogen related receptor (ERR) signaling pathway (AID 1224820)
Method in brief: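 After 6 h plating (2,000 cells/well) and 18 h compound treatment at 37 C, ERR cells were lysed with One-Glo and luminescence read after 30 min at room temperature.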

[4] = test system: estrogen-related receptor alpha (ERRalpha) with PGC-1alpha coactivator, human; experiment: qHTS assay to identify small molecule antagonists of the estrogen related receptor signaling pathway with the pleiotropic PPARgamma coactivator (PGC) (AID 1224821; calls by dose curve;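 further: series mostly up to about 46 µM; lower luminescence signal means antagonism of PGC/ERR signalling; nearly all actives have a fitted effect of over 50% in size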)
Method in brief: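 Luminescence from One-Glo luciferase reagent (30 min, room temperature) measured after 18 h compound treatment at 37 °C. Cells carry the PGC/ERR reporter and were seeded 6 h prior to dosing.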

[5] = qHTS assay to identify small molecule agonists of the estrogen related receptor signaling pathway with the pleiotropic PPARgamma coactivator (PGC) (AID 1224823)
Method in brief: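 Luminescence from One-Glo reagent (30 min, room temperature) was read after 18 h compound treatment at 37 C of PGC/ERR cells plated 6 h beforehand; compounds delivered in DMSO by pin tool.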

[6] = qHTS assay to identify small molecule antagonists of the estrogen related receptor (ERR) signaling pathway (AID 1224819; further: series mostly up to about 46 µM; nearly all actives have a fitted effect of over 50% in size)
Method in brief: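 Luminescence readout (One-Glo, 30 min, RT) of ERR cell line after 18 h compound exposure at 37 C; cells seeded 2,000/well, pre-incubated 6 h, compounds pinned from DMSO stocks.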

Measured: Potency

COC(=O)[C@@H](N)CCCN=C(N)N[N+](=O)[O-]
inactive: [1] | [2]

C[N+]1(C)C2CC(OC(=O)[C@H](CO)c3ccccc3)CC1C1OC12 (stereo not given in full)
inactive: [1] | [2]

NC(Cc1cc(O)c(O)cc1O)C(=O)O (stereo not given)
not listed: [6]
inactive: all other assays above

CC[C@@H]1C(=O)OC[C@@H]1Cc1cncn1C
inactive: [1] | [2]

CCS(=O)(=O)Nc1cccc(C(=C2CCCCC2)c2cnc[nH]2)c1
inactive: [1] | [3] | [2] | [5]

c1ccc2cc(CC3=NCCN3)ccc2c1
inactive: [1] | [2]

CCCC[N+]1(C)C2CC(OC(=O)[C@H](CO)c3ccccc3)CC1C1OC12 (stereo not given in full)
inactive: [1] | [2]

CN1C2CCC1CC(OC(=O)c1cc(Cl)cc(Cl)c1)C2 (stereo not given)
inactive: [1] | [2]

CO[C@H]1CC=C2CCN3CCC4=C(CC(=O)OC4)[C@]23C1
inactive: [1] | [2]

NC(=O)COc1c(F)cc(SCCNS(=O)(=O)c2ccccc2)cc1F
not listed: [6]
inactive: all other assays above

NC1CC1c1ccccc1 (stereo not given)
inactive: [1] | [2]

Cc1o[nH]c(=O)c1CC(N)C(=O)O (stereo not given)
inactive: [1] | [2]

CN(N=O)c1cc(O)ccc1O
inactive: [1] | [6] | [2] | [5]

COc1ccc2c(c1)C13CCCCC1C(C2)N(C)CC3 (stereo not given)
not listed: [4]
inactive: all other assays above

Nc1cc2c(ncn2CCOCP(=O)(O)O)c(=O)[nH]1
not listed: [6]
inactive: all other assays above

CCCN1CCc2cccc3c2[C@H]1Cc1ccc(O)c(O)c1-3
inactive: [1] | [6] | [3] | [5]

C=CCN1CC[C@]23CCCCC2[C@H]1Cc1ccc(O)cc13 (stereo not given in full)
not listed: [3]
inactive: all other assays above
